# Results reported in publication PMC11062922 (Nature Chemical Biology, 2023).
# Like-named read-outs stand apart in the source and are kept apart here.
# Tests used:
# PAK6 = conditions: read-out: apparent Kd, n = 1
# RET = conditions: read-out: apparent Kd, n = 1
# [1] = compound concentrations:100 nM and 1000 nM (sheet 'Lestaurtinib' of Supplementary Table 1),run:Lestaurtinib_02422_R3,Plate:MR006
# [2] = compound concentrations:100 nM and 1000 nM (sheet 'Lestaurtinib' of Supplementary Table 1),run:Lestaurtinib_02437_R1,Plate:MR007
# [3] = compound concentrations:100 nM and 1000 nM (sheet 'Lestaurtinib' of Supplementary Table 1),run:Lestaurtinib_02437_R2,Plate:MR007
# [4] = compound concentrations:100 nM and 1000 nM (sheet 'Lestaurtinib' of Supplementary Table 1),run:Lestaurtinib_02437_R3,Plate:MR007
# [5] = compound concentrations:100 nM and 1000 nM (sheet 'Lestaurtinib' of Supplementary Table 1),run:Lestaurtinib_02438_R2,Plate:MR008
# [6] = compound concentrations:100 nM and 1000 nM (sheet 'Lestaurtinib' of Supplementary Table 1),run:Lestaurtinib_02443_R1,Plate:MR009
# [7] = compound concentrations:100 nM and 1000 nM (sheet 'Lestaurtinib' of Supplementary Table 1),run:Lestaurtinib_02443_R3,Plate:MR009
substance,measurement,setting,value
Lestaurtinib,potency estimated from few doses,"PAK6; compound concentrations:100 nM and 1000 nM (sheet 'Lestaurtinib' of Supplementary Table 1),run:Lestaurtinib_02407_R2,Plate:MR005",521 nM
same,potency estimated from few doses,"PAK6; compound concentrations:100 nM and 1000 nM (sheet 'Lestaurtinib' of Supplementary Table 1),run:Lestaurtinib_02407_R3,Plate:MR005",1490 nM
same,potency estimated from few doses,PAK6; [1],1350 nM
same,potency estimated from few doses,PAK6; [2],42.8 nM
same,potency estimated from few doses,PAK6; [3],638 nM
same,potency estimated from few doses,PAK6; [4],165 nM
same,potency estimated from few doses,PAK6; [5],113 nM
same,potency estimated from few doses,PAK6; [6],830 nM
same,potency estimated from few doses,"PAK6; compound concentrations:100 nM and 1000 nM (sheet 'Lestaurtinib' of Supplementary Table 1),run:Lestaurtinib_02443_R2,Plate:MR009",1300 nM
same,potency estimated from few doses,PAK6; [7],169 nM
same,potency estimated from few doses,"PAK6; compound concentrations:100 nM and 1000 nM (sheet 'Lestaurtinib' of Supplementary Table 1),run:Lestaurtinib_02473_R3,Plate:MR010",121 nM
same,potency estimated from few doses,"PAK6; compound concentrations:100 nM and 1000 nM (sheet 'Lestaurtinib' of Supplementary Table 1),run:Lestaurtinib_02482_R2,Plate:MR011",852 nM
same,potency estimated from few doses,"PAK6; compound concentrations:100 nM and 1000 nM (sheet 'Lestaurtinib' of Supplementary Table 1),run:Lestaurtinib_02482_R3,Plate:MR011",797 nM
same,potency estimated from few doses,"PAK6; compound concentrations:100 nM and 1000 nM (sheet 'Lestaurtinib' of Supplementary Table 1),run:Lestaurtinib_02487_R1,Plate:MR012",1690 nM
same,potency estimated from few doses,"PAK6; compound concentrations:100 nM and 1000 nM (sheet 'Lestaurtinib' of Supplementary Table 1),run:Lestaurtinib_02487_R3,Plate:MR012",100 nM
same,potency estimated from few doses,"PAK6; compound concentrations:100 nM and 1000 nM (sheet 'Lestaurtinib' of Supplementary Table 1),run:Lestaurtinib_02496_R2,Plate:MR013",1370 nM
same,potency estimated from few doses,"PAK6; compound concentrations:100 nM and 1000 nM (sheet 'Lestaurtinib' of Supplementary Table 1),run:Lestaurtinib_02496_R3,Plate:MR013",1590 nM
same,potency estimated from few doses,"PAK6; compound concentrations:100 nM and 1000 nM (sheet 'Lestaurtinib' of Supplementary Table 1),run:Lestaurtinib_02566_R1,Plate:MR014",49.6 nM
same,potency estimated from few doses,"PAK6; compound concentrations:100 nM and 1000 nM (sheet 'Lestaurtinib' of Supplementary Table 1),run:Lestaurtinib_02566_R3,Plate:MR014",35.1 nM
same,potency estimated from few doses,"PAK6; compound concentrations:100 nM and 1000 nM (sheet 'Lestaurtinib' of Supplementary Table 1),run:Lestaurtinib_02572_R3,Plate:MR015",1350 nM
same,potency estimated from few doses,"PAK6; compound concentrations:100 nM and 1000 nM (sheet 'Lestaurtinib' of Supplementary Table 1),run:Lestaurtinib_02577_R1,Plate:MR016",1350 nM
same,potency estimated from few doses,"PAK6; compound concentrations:100 nM and 1000 nM (sheet 'Lestaurtinib' of Supplementary Table 1),run:Lestaurtinib_02584_R1,Plate:MR017",953 nM
same,potency estimated from few doses,"PAK6; compound concentrations:100 nM and 1000 nM (sheet 'Lestaurtinib' of Supplementary Table 1),run:Lestaurtinib_02584_R3,Plate:MR017",896 nM
same,potency estimated from few doses,"PAK6; compound concentrations:100 nM and 1000 nM (sheet 'Lestaurtinib' of Supplementary Table 1),run:Lestaurtinib_02601_R2,Plate:MR018",846 nM
same,potency estimated from few doses,"PAK6; compound concentrations:100 nM and 1000 nM (sheet 'Lestaurtinib' of Supplementary Table 1),run:Lestaurtinib_02601_R3,Plate:MR018",974 nM
same,potency estimated from few doses,"PAK6; compound concentrations:100 nM and 1000 nM (sheet 'Lestaurtinib' of Supplementary Table 1),run:Lestaurtinib_02606_R1,Plate:MR019",1440 nM
same,potency estimated from few doses,"PAK6; compound concentrations:100 nM and 1000 nM (sheet 'Lestaurtinib' of Supplementary Table 1),run:Lestaurtinib_02606_R2,Plate:MR019",722 nM
same,potency estimated from few doses,"PAK6; compound concentrations:100 nM and 1000 nM (sheet 'Lestaurtinib' of Supplementary Table 1),run:Lestaurtinib_02624_R1,Plate:MR020",730 nM
same,potency estimated from few doses,"PAK6; compound concentrations:100 nM and 1000 nM (sheet 'Lestaurtinib' of Supplementary Table 1),run:Lestaurtinib_02624_R2,Plate:MR020",686 nM
same,potency estimated from few doses,"PAK6; compound concentrations:100 nM and 1000 nM (sheet 'Lestaurtinib' of Supplementary Table 1),run:Lestaurtinib_02624_R3,Plate:MR020",783 nM
same,potency estimated from few doses,"PAK6; compound concentrations:100 nM and 1000 nM (sheet 'Lestaurtinib' of Supplementary Table 1),run:Lestaurtinib_02748_R1,Plate:MR024",896 nM
same,potency estimated from few doses,"PAK6; compound concentrations:100 nM and 1000 nM (sheet 'Lestaurtinib' of Supplementary Table 1),run:Lestaurtinib_02752_R1,Plate:MR025",793 nM
same,potency estimated from few doses,"PAK6; compound concentrations:100 nM and 1000 nM (sheet 'Lestaurtinib' of Supplementary Table 1),run:Lestaurtinib_02752_R2,Plate:MR025",782 nM
same,potency estimated from few doses,"PAK6; compound concentrations:100 nM and 1000 nM (sheet 'Lestaurtinib' of Supplementary Table 1),run:Lestaurtinib_02752_R3,Plate:MR025",799 nM
same,potency estimated from few doses,"PAK6; compound concentrations:100 nM and 1000 nM (sheet 'Lestaurtinib' of Supplementary Table 1),run:Lestaurtinib_02765_R2,Plate:MR026",766 nM
same,potency estimated from few doses,"PAK6; compound concentrations:100 nM and 1000 nM (sheet 'Lestaurtinib' of Supplementary Table 1),run:Lestaurtinib_02766_R1,Plate:MR027",519 nM
same,potency estimated from few doses,"PAK6; compound concentrations:100 nM and 1000 nM (sheet 'Lestaurtinib' of Supplementary Table 1),run:Lestaurtinib_02766_R2,Plate:MR027",66 nM
same,potency estimated from few doses,"PAK6; compound concentrations:100 nM and 1000 nM (sheet 'Lestaurtinib' of Supplementary Table 1),run:Lestaurtinib_02766_R3,Plate:MR027",696 nM
same,potency estimated from few doses,"PAK6; compound concentrations:100 nM and 1000 nM (sheet 'Lestaurtinib' of Supplementary Table 1),run:Lestaurtinib_02768_R1,Plate:MR028",996 nM
same,potency estimated from few doses,"PAK6; compound concentrations:100 nM and 1000 nM (sheet 'Lestaurtinib' of Supplementary Table 1),run:Lestaurtinib_02795_R1,Plate:MR022",648 nM
same,potency estimated from few doses,"PAK6; compound concentrations:100 nM and 1000 nM (sheet 'Lestaurtinib' of Supplementary Table 1),run:Lestaurtinib_02795_R2,Plate:MR022",528 nM
same,potency estimated from few doses,"PAK6; compound concentrations:100 nM and 1000 nM (sheet 'Lestaurtinib' of Supplementary Table 1),run:Lestaurtinib_02795_R3,Plate:MR022",1440 nM
same,potency estimated from few doses,"PAK6; compound concentrations:100 nM and 1000 nM (sheet 'Lestaurtinib' of Supplementary Table 1),run:Lestaurtinib_02802_R1,Plate:MR029",604 nM
same,potency estimated from few doses,"PAK6; compound concentrations:100 nM and 1000 nM (sheet 'Lestaurtinib' of Supplementary Table 1),run:Lestaurtinib_02802_R3,Plate:MR029",85.9 nM
same,potency estimated from few doses,"PAK6; compound concentrations:100 nM and 1000 nM (sheet 'Lestaurtinib' of Supplementary Table 1),run:Lestaurtinib_02896_R1,Plate:MR030",541 nM
same,potency estimated from few doses,"PAK6; compound concentrations:100 nM and 1000 nM (sheet 'Lestaurtinib' of Supplementary Table 1),run:Lestaurtinib_02896_R2,Plate:MR030",1310 nM
same,potency estimated from few doses,"PAK6; compound concentrations:100 nM and 1000 nM (sheet 'Lestaurtinib' of Supplementary Table 1),run:Lestaurtinib_02896_R3,Plate:MR030",785 nM
same,potency estimated from few doses,"PAK6; compound concentrations:100 nM and 1000 nM (sheet 'Lestaurtinib' of Supplementary Table 1),run:Lestaurtinib_03172_R2,Plate:MR031",581 nM
same,potency estimated from few doses,"PAK6; compound concentrations:100 nM and 1000 nM (sheet 'Lestaurtinib' of Supplementary Table 1),run:Lestaurtinib_03252_R1,Plate:MR032",825 nM
same,potency estimated from few doses,"PAK6; compound concentrations:100 nM and 1000 nM (sheet 'Lestaurtinib' of Supplementary Table 1),run:Lestaurtinib_03260_R1,Plate:MR033",744 nM
same,potency estimated from few doses,"PAK6; compound concentrations:100 nM and 1000 nM (sheet 'Lestaurtinib' of Supplementary Table 1),run:Lestaurtinib_03260_R2,Plate:MR033",805 nM
same,potency estimated from few doses,"RET; compound concentrations:100 nM and 1000 nM (sheet 'Lestaurtinib' of Supplementary Table 1),run:Lestaurtinib_02339_R2,Plate:MR001",240 nM
same,potency estimated from few doses,"RET; compound concentrations:100 nM and 1000 nM (sheet 'Lestaurtinib' of Supplementary Table 1),run:Lestaurtinib_02364_R3,Plate:MR002",273 nM
same,potency estimated from few doses,"RET; compound concentrations:100 nM and 1000 nM (sheet 'Lestaurtinib' of Supplementary Table 1),run:Lestaurtinib_02367_R1,Plate:MR003",274 nM
same,potency estimated from few doses,"RET; compound concentrations:100 nM and 1000 nM (sheet 'Lestaurtinib' of Supplementary Table 1),run:Lestaurtinib_02367_R2,Plate:MR003",260 nM
same,potency estimated from few doses,"RET; compound concentrations:100 nM and 1000 nM (sheet 'Lestaurtinib' of Supplementary Table 1),run:Lestaurtinib_02367_R3,Plate:MR003",265 nM
same,potency estimated from few doses,"RET; compound concentrations:100 nM and 1000 nM (sheet 'Lestaurtinib' of Supplementary Table 1),run:Lestaurtinib_02381_R2,Plate:MR004",218 nM
same,potency estimated from few doses,"RET; compound concentrations:100 nM and 1000 nM (sheet 'Lestaurtinib' of Supplementary Table 1),run:Lestaurtinib_02381_R3,Plate:MR004",113 nM
same,potency estimated from few doses,"RET; compound concentrations:100 nM and 1000 nM (sheet 'Lestaurtinib' of Supplementary Table 1),run:Lestaurtinib_02422_R1,Plate:MR006",162 nM
same,potency estimated from few doses,RET; [1],269 nM
same,potency estimated from few doses,RET; [2],142 nM
same,potency estimated from few doses,RET; [3],146 nM
same,potency estimated from few doses,RET; [4],23.5 nM
same,potency estimated from few doses,"RET; compound concentrations:100 nM and 1000 nM (sheet 'Lestaurtinib' of Supplementary Table 1),run:Lestaurtinib_02438_R1,Plate:MR008",279 nM
same,potency estimated from few doses,RET; [5],286 nM
same,potency estimated from few doses,"RET; compound concentrations:100 nM and 1000 nM (sheet 'Lestaurtinib' of Supplementary Table 1),run:Lestaurtinib_02438_R3,Plate:MR008",304 nM
same,potency estimated from few doses,RET; [6],248 nM
same,potency estimated from few doses,RET; [7],140 nM
same,potency estimated from few doses,"RET; compound concentrations:100 nM and 1000 nM (sheet 'Lestaurtinib' of Supplementary Table 1),run:Lestaurtinib_02473_R2,Plate:MR010",244 nM
